Records with an inconclusive call do not appear. Activity calls are given as the source filed them. Unless noted, calls follow the shape of the dose curve; as a rule, active = well fitted curve in the direction sought with a large enough effect in the repeat runs; inconclusive = weak or mixed curves; inactive = no such curve, though single readings can be large; an effect the other way counts as inactive or inconclusive.
How the values were obtained:
[1] = qHTS assay to identify small molecule agonists of the progesterone receptor (PR) signaling pathway - cell viability counter screen (AID 1346799; calls by dose curve; also: nearly all actives have a fitted effect of over 45% in size; also: potency is read from the fitted curve at half-maximal effect)
How it was run: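 Counter screen for cytotoxicity: compound-treated PR-UAS-bla HEK293T cells (16 hr, 37C, 5% CO2) were assayed with CellTiter-Glo, luminescence measured after 30 min at room temperature.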

[2] = qHTS assay to identify small molecule antagonists of the TGF-beta/Smad signaling pathway - cell viability counter screen (AID 1346824); also: nearly all actives have a fitted effect of over 50% in size; also: potency is read from the fitted curve at half-maximal effect
How it was run: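 SBE-bla HEK 293T cells, incubated overnight, then compound plus 0.25 ng/mL TGF-beta1 (stock added) for 5 hr at 37 C. Viability was read in the same wells by CellTiter-Glo luminescence after 30 min at room temperature.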

[3] = qHTS assay to identify small molecule agonists of the TGF-beta/Smad signaling pathway - cell viability counter screen (AID 1346829); also: nearly all actives have a fitted effect of over 45% in size; also: potency is read from the fitted curve at half-maximal effect
How it was run: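 After overnight seating at 37 C and 5% CO2, reporter cells got compounds for 5 hr and FRET substrate for 2 hr; cell viability then came from CellTiter-Glo luminescence.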

[4] = biological target: Thyrotropin-releasing hormone receptor (Homo sapiens) (UniProt P34981); experiment: qHTS assay to identify small molecule antagonists of the thyrotropin-releasing hormone receptor (TRHR) signaling pathway (AID 1346877; active = well fitted inhibition curve with a large enough effect in the repeat runs, not every such curve was filed as active; also: potency is read from the fitted curve at half-maximal effect)
Thyrotropin-releasing hormone receptor (Homo sapiens), sequence (P34981 whole entry, looked up): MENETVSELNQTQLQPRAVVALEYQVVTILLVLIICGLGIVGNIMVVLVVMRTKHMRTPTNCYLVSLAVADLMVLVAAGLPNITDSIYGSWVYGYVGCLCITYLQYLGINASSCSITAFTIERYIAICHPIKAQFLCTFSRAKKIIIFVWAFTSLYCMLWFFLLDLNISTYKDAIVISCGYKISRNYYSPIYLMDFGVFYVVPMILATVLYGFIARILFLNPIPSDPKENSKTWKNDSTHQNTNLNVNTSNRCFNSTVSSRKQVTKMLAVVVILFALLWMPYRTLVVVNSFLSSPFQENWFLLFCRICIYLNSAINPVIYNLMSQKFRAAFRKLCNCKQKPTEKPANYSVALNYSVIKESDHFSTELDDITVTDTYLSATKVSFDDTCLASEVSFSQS
How it was run: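 TRHR-expressing HEK293 cells were seeded, cultured 18 h at 37 °C, then loaded with calcium dye for 2 h. Compounds were pre-incubated 5 min at room temperature before 1 nM TRH (final) was added, and kinetic fluorescence was recorded for 3 min.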

[5] = biological target: Thyrotropin-releasing hormone receptor (Homo sapiens) (UniProt P34981); experiment: qHTS assay to identify small molecule agonists of the thyrotropin-releasing hormone receptor (TRHR) signaling pathway (AID 1346891; calls by dose curve; also: potency is read from the fitted curve at half-maximal effect; as to activation: series mostly up to about 58 µM; % is scaled to controls: 0 for no effect and ±100 for the full control effect)
How it was run: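 Agonist-mode calcium mobilisation screen: TRHR-transfected HEK293 cells cultured overnight (18 h), dye-loaded for 2 h at 37 °C, exposed to compounds, and monitored by fluorescence for 3 min.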

[6] = Human pregnane X receptor (PXR) small molecule agonists, qHTS cell viability counter screen (AID 1346977); also: nearly all actives have a fitted effect of over 50% in size; also: potency is read from the fitted curve at half-maximal effect
How it was run: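 Measures live-cell protease fluorescence (CellTiter-Fluor) in PXR-Luc HepG2 cells treated 24hr with compounds at 37C. Cells had 5hr to attach before pin transfer of DMSO solutions.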

[7] = Caspase-3/7 induction in HepG2 cells by small molecules, qHTS assay (AID 1346978); also: nearly all actives have a fitted effect of over 15% in size; also: potency is read from the fitted curve at half-maximal effect
How it was run: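 Wild-type HepG2 cells, 2,000/well, settled 5 hr at 37 C and 5% CO2, then compound-treated for 17 hr; caspase-3/7 activity read by luminescent Caspase-Glo 3/7 after 30 min at room temperature.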

[8] = Caspase-3/7 induction in CHO-K1 cells by small molecules, qHTS cell viability counter screen (AID 1346979); also: nearly all actives have a fitted effect of over 35% in size; also: potency is read from the fitted curve at half-maximal effect
How it was run: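 In the same wells as the caspase read, viability of compound-treated wild-type CHO-K1 cells was assessed using CellTiter-Fluor, added after 16hr at 37C and measured by fluorescence following 1hr further incubation.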

[9] = Caspase-3/7 induction in HepG2 cells by small molecules, qHTS cell viability counter screen (AID 1346981); also: nearly all actives have a fitted effect of over 30% in size; also: potency is read from the fitted curve at half-maximal effect
How it was run: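 Wild-type HepG2 cells (2,000/well) were allowed to settle for 5 hr at 37 C, 5% CO2, then dosed with compounds in DMSO by pin transfer. After 16 hr at 37 C, CellTiter-Fluor was added and fluorescence read 1 hr later.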

[10] = qHTS assay to identify small molecule antagonists of the progesterone receptor (PR) signaling pathway - cell viability counter screen (AID 1346798); also: nearly all actives have a fitted effect of over 50% in size; also: potency is read from the fitted curve at half-maximal effect
How it was run: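 Same-well multiplex: after 16 hr at 37C with compound and R5020 stimulation, HEK293T cells carrying a UAS-bla reporter received LiveBLAzer substrate (2 hr RT), then CellTiter-Glo (30 min RT) for luminescent viability.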

[11] = Caspase-3/7 induction in CHO-K1 cells by small molecules, qHTS assay (AID 1346980); also: nearly all actives have a fitted effect of over 15% in size; also: potency is read from the fitted curve at half-maximal effect
How it was run: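 Wild-type CHO-K1 cells exposed to compounds for 17hr at 37 C, 5% CO2. Caspase-3/7 activity then measured by Caspase-Glo 3/7 luminescence after 30min at room temperature.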

[12] = biological target: Nuclear receptor subfamily 1 group I member 2 (Homo sapiens) (UniProt O75469); experiment: CYP3A4 induction through human pregnane X receptor (PXR) by small molecules, qHTS assay (AID 1346984); also: % is scaled to controls: 0 for no effect and ±100 for the full control effect; nearly all actives have a fitted effect of over 40% in size
Nuclear receptor subfamily 1 group I member 2 (Homo sapiens), sequence (O75469 whole entry, looked up): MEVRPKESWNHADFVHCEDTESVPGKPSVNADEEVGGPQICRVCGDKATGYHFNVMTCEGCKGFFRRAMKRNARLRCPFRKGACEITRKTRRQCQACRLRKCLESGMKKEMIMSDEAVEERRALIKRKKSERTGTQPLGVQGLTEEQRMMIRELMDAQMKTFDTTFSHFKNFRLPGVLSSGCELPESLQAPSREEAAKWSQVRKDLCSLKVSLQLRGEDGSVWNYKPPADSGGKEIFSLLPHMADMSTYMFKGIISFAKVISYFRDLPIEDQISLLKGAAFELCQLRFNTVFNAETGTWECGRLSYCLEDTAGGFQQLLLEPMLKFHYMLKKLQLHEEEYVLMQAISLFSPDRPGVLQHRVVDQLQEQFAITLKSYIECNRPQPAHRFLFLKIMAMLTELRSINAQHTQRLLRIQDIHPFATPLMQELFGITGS
How it was run: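 DPX-2 cells (HepG2 co-transfected with PXR and CYP3A4 promoter-luciferase) treated with compounds 24 h at 37C; luciferin-IPA CYP3A4 substrate 3uM final added for 3 h, then One-Glo; luminescence read. qHTS format.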

[13] = biological target: Nuclear receptor subfamily 1 group I member 2 (Homo sapiens) (UniProt O75469); experiment: Human pregnane X receptor (PXR) activation by small molecules, qHTS assay (AID 1346985); also: nearly all actives have a fitted effect of over 40% in size; also: potency is read from the fitted curve at half-maximal effect; as to activation: % is scaled to controls: 0 for no effect and ±100 for the full control effect
How it was run: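 DPX-2 cells (HepG2 co-transfected with a PXR response element and a CYP3A4-promoter luciferase construct) were seeded at 2,000 per well, rested 5 hr at 37C, then exposed to DMSO-dissolved compounds for 24 hr. Activation was read as luciferase luminescence.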

[14] = biological target: Cytochrome P450 2D6 (Homo sapiens) (UniProt P10635); experiment: Cytochrome P450 Family 2 Subfamily D Member 6 (CYP2D6) small molecule antagonists: luciferase reporter qHTS assay (AID 1671196); also: nearly all actives have a fitted effect of over 50% in size; also: potency is read from the fitted curve at half-maximal effect
Cytochrome P450 2D6 (Homo sapiens), sequence (P10635 whole entry, looked up): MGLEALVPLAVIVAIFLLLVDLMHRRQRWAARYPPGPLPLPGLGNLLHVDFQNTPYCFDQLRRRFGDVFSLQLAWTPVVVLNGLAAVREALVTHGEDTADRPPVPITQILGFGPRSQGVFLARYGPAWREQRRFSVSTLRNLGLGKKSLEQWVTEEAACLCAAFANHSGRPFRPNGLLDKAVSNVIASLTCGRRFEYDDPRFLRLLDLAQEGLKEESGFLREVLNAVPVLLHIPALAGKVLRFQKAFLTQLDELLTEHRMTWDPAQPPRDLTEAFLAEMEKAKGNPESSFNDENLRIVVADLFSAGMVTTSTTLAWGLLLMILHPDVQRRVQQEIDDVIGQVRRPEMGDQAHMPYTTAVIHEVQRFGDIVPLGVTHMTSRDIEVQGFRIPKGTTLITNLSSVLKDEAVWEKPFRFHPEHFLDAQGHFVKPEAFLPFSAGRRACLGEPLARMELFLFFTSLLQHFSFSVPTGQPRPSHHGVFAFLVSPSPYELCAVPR
How it was run: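 CYP2D6 enzyme–substrate mix was held with compound for 10 min at room temperature, then NADPH regeneration solution was added and the reaction ran 1 h at room temperature. Luciferin product was detected by luminescence after 20 min with detection reagent.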

[15] = biological target: Nuclear receptor subfamily 1 group I member 2 (Homo sapiens) (UniProt O75469); experiment: Human pregnane X receptor (PXR) small molecule agonists, qHTS assay (AID 1346982); also: nearly all actives have a fitted effect of over 35% in size; also: potency is read from the fitted curve at half-maximal effect; as to activation: % is scaled to controls: 0 for no effect and ±100 for the full control effect
How it was run: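 PXR-Luc HepG2 cells (CYP3A4 promoter-driven luciferase) were seeded in medium with 5% charcoal-stripped FBS, left 5 hr at 37 C, then exposed to compounds in DMSO for 24 hr. Luminescence was read after ONE-Glo addition.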

[16] = qHTS assay to identify small molecule agonists of the TGF-beta/Smad signaling pathway (AID 1346859; active = well fitted activation curve with a large enough effect in the signal ratio in the repeat runs, not every such curve was filed as active; the % refers to the signal ratio; also: series mostly up to about 77 µM; % is scaled to controls: 0 for no effect and ±100 for the full control effect)
How it was run: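 Smad-responsive beta-lactamase reporter cells (HEK 293T) received compounds from DMSO stocks after overnight attachment, were incubated 5 hr, then treated 2 hr with FRET substrate before dual-emission fluorescence measurement (405 nm excitation).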

[17] = biological target: Progesterone receptor (Homo sapiens) (UniProt P06401); experiment: qHTS assay to identify small molecule antagonists of the progesterone receptor (PR) signaling pathway (AID 1346795; active = well fitted inhibition curve with a large enough effect in the signal ratio in the repeat runs, not every such curve was filed as active; the % refers to the signal ratio; also: potency is read from the fitted curve at half-maximal effect)
Progesterone receptor (Homo sapiens), sequence (P06401 whole entry, looked up): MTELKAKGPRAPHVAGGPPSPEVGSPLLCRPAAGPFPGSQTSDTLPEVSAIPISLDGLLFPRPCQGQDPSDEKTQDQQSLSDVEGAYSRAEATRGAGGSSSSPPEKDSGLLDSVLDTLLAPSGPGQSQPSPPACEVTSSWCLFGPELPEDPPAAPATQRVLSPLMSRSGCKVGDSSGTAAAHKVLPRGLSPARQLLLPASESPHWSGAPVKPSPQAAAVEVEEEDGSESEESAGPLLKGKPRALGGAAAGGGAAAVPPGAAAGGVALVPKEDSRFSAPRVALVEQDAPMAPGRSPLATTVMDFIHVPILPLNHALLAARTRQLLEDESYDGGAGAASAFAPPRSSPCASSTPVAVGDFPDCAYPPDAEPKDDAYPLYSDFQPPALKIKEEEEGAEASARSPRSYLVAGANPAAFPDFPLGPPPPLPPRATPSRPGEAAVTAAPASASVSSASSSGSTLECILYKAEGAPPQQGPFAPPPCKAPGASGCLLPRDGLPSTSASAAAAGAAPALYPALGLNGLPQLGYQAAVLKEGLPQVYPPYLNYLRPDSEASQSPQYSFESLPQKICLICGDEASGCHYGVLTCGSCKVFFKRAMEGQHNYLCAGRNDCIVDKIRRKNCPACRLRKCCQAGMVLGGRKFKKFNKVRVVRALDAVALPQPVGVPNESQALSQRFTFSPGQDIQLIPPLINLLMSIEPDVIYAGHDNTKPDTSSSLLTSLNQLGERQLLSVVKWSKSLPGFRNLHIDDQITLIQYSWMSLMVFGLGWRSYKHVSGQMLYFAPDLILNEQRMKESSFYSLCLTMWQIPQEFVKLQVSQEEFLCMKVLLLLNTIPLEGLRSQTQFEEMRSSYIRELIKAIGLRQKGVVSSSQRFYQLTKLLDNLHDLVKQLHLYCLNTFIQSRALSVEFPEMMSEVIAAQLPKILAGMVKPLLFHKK
How it was run: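 HEK293T PR-UAS-bla reporter cells in charcoal-stripped serum (2%) received compound after a 6 hr settling period, followed by R5020 agonist at 1 nM final; 16 hr incubation preceded the FRET substrate step and fluorescence measurement.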

[18] = biological target: Nuclear receptor subfamily 1 group I member 2 (Rattus norvegicus) (UniProt Q9R1A7); experiment: Rat pregnane X receptor (rPXR) activation by small molecules, qHTS assay (AID 1346983); settings: rPXR luciferase reporter cells, One-Glo luminescence, 24 h; max activation: stronger effect = higher value; also: % is scaled to controls: 0 for no effect and ±100 for the full control effect; nearly all actives have a fitted effect of over 20% in size
Nuclear receptor subfamily 1 group I member 2 (Rattus norvegicus), sequence (Q9R1A7 whole entry, looked up): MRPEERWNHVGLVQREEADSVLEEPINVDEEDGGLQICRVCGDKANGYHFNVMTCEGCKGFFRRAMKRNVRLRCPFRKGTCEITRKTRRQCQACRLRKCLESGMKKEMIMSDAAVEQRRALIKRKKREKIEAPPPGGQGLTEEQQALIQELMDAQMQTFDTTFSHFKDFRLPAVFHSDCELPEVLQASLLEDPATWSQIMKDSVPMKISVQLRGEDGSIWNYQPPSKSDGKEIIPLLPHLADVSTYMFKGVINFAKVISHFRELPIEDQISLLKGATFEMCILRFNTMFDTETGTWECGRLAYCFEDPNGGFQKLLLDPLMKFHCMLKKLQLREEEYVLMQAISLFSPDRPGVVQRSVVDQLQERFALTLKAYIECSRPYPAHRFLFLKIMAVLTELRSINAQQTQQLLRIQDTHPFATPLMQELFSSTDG
How it was run: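 Cell-based rPXR activation assay: rPXR cells, 2,000 per well, rested 5hr at 37 C, then exposed to compounds in DMSO for 24 hr at 37 C. Luciferase activity read by One-Glo luminescence after 30 min at room temperature.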

CCCCCCCC/C=C/CCCCCCCC1=NCCN1CCO
active: Potency [1] 61.1 µM | Potency [6] 68.6 µM | Potency [7] 43.3 µM | Potency [8] 54.5 µM | Potency [9] 54.5 µM
inactive: Potency [2] | Potency [3] | Potency [4] | Potency [5]

CCCC(=O)OC[C@@H](OC(=O)CCC)[C@@H](OC(=O)CCC)[C@H](Cn1c2nc(=O)[nH]c(=O)c-2nc2cc(C)c(C)cc21)OC(=O)CCC
active: Potency [5] 13.5 µM | Potency [14] 8.71 µM
inactive: Potency [10] | Potency [2] | Potency [3] | Potency [4] | Potency [7] | Potency [11] | Potency [12] | Potency [13]

CCCCCCCCCCCCCCCCCC[N+](C)(C)Cc1ccccc1
inactive: Potency [11]
active: Potency [10] 27.6 µM | Potency [1] 7.77 µM | Potency [2] 49.5 µM | Potency [3] 49.5 µM | Potency [6] 11 µM | Potency [8] 4.9 µM | Potency [9] 55 µM | Potency [15] 1.55 µM | Potency [14] 0.18 µM

CC(C)(C)C1CCC(CC2=C(O)c3ccccc3C(=O)C2=O)CC1 (centres undefined)
inactive: Potency [10] | Potency [1] | Potency [3] | Potency [16] | Potency [7] | Potency [14]
active: Potency [6] 10.6 µM | Potency [8] 9.44 µM | Potency [9] 11.9 µM | Potency [15] 29.8 µM

CCc1cc(SCc2sc(-c3ccc(C(F)(F)F)cc3)nc2CN2CCN(c3ccc(OC)cc3)CC2)ccc1OCC(=O)O
active: Potency [17] 24.3 µM | Potency [10] 4.86 µM | Potency [1] 6.11 µM | Potency [6] 54.5 µM | Potency [8] 24.3 µM | Potency [9] 24.3 µM | Potency [15] 48.6 µM
inactive: Potency [2] | Potency [4] | Potency [14]

Cc1cc(=O)oc2cc(N(C)C)ccc12
inactive: Potency [2] | Potency [3] | Potency [4] | Potency [5] | Potency [7] | Potency [11]
active: Potency [15] 48.6 µM

CCN(C(=O)c1cc(C)cc(OC[C@H](C)Nc2ccncc2)c1)C(C)C
inactive: Potency [10] | Potency [1] | Potency [2] | Potency [3] | Potency [16] | Potency [4] | Potency [5] | Potency [7] | Potency [8] | Potency [11] | Potency [9]
active: Potency [15] 17 µM | Potency [14] 22.2 µM

Cc1cc(C2CCCCC2)n(O)c(=O)c1
inactive: Potency [10] | Potency [1] | Potency [2] | Potency [3] | Potency [16] | Potency [11] | Potency [9] | Potency [15] | max activation [18] -2.39% | Potency [13] | Potency [14]
active: Potency [17] 3.35 µM | Potency [6] 26.6 µM | Potency [8] 23.7 µM

O=c1[nH]sc2ccccc12
inactive: Potency [2] | Potency [3] | Potency [16] | Potency [7] | Potency [14]
active: Potency [10] 27.3 µM | Potency [1] 30.6 µM | Potency [6] 27.3 µM | Potency [8] 19.3 µM | Potency [15] 8.63 µM

NC(=O)C1(N2CCCCC2)CCN(CCCN2c3ccccc3CCc3ccc(Cl)cc32)CC1
inactive: Potency [4] | Potency [5]
active: Potency [17] 23.7 µM | Potency [10] 23.7 µM | Potency [1] 16.8 µM | Potency [6] 13.3 µM | Potency [8] 26.6 µM | Potency [15] 1.33 µM | Potency [14] 7.76 µM

O=C(Nc1cccc(C(F)(F)F)c1)c1cc(Br)cc(Br)c1O
inactive: Potency [4] | Potency [5] | max activation [18] -18.6% | Potency [13] | Potency [14]
active: Potency [10] 21.7 µM | Potency [6] 2.73 µM | Potency [8] 6.86 µM | Potency [15] 17.2 µM

CC[C@@]1(O)C(=O)OCc2c1cc1n(c2=O)Cc2c-1nc1ccccc1c2/C=N/OC(C)(C)C
inactive: Potency [10] | Potency [1] | Potency [2] | Potency [3] | Potency [4] | Potency [15] | Potency [14]
active: Potency [6] 0.237 µM | Potency [7] 0.335 µM | Potency [8] 0.75 µM | Potency [11] 11.9 µM

Nc1ccc2c3c(cccc13)-c1ccccc1-2
inactive: Potency [1] | Potency [2] | Potency [3] | Potency [4] | Potency [11]
active: Potency [5] 31.2 µM | Potency [15] 27.6 µM

CCCCCCCCCCCCCCCCCC[N+](C)(C)C
inactive: Potency [16] | Potency [7] | Potency [15]
active: Potency [10] 48.7 µM | Potency [1] 54.6 µM | Potency [2] 43.8 µM | Potency [4] 30.3 µM | Potency [5] 34.8 µM | Potency [6] 54.6 µM | Potency [8] 27.4 µM | Potency [14] 0.635 µM

C=C(C)C(=O)OCC(O)COc1ccc(C(C)(C)c2ccc(OCC(O)COC(=O)C(=C)C)cc2)cc1 (centres undefined)
active: Potency [17] 61.1 µM | Potency [8] 54.5 µM | Potency [15] 27.3 µM | Potency [14] 39.9 µM
inactive: Potency [16] | Potency [4] | Potency [5] | Potency [6] | Potency [7] | Potency [11]

Cc1[nH]cnc1C[C@H]1CCc2c(C)c3ccccc3n2C1=O
inactive: Potency [3] | Potency [16] | Potency [4] | Potency [5] | Potency [11]
active: Potency [17] 37.6 µM | Potency [8] 47.4 µM | Potency [15] 59.6 µM | Potency [14] 4.37 µM

CC1=C(C(=O)OC(C)C)C(c2cccc([N+](=O)[O-])c2)C(C(=O)OC2CN(C(c3ccccc3)c3ccccc3)C2)=C(N)N1 (centres undefined)
inactive: Potency [2] | Potency [16] | Potency [4] | Potency [5] | max activation [18] -6.42%
active: Potency [6] 16.8 µM | Potency [8] 21.1 µM | Potency [9] 33.5 µM | Potency [15] 9.44 µM | Potency [13] 7.08 µM

Source: PubChem BioAssay (Tox21)
